# The list is not random: actives were taken first. Their share in the collection is about 2%.
# LGR2 antag – inhibitors of bursicon-induced LGR2 CRE-luciferase signal, primary screen, cell-based, HEK293, CRE-luciferase reporter, bursicon stimulation. bursicon-stimulated, 4 h. AID 720647, 2013. actives 0.35% (n = 380,000). inhibition, % at 9.99 µM;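 active = drop in luminescence signal, shown as inhibition above about 50% in the replicate tests, limit read from the data, passing the limit was not always enough; inconclusive = probably only some replicates passing the limit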;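 also: agonist challenge used bursicon conditioned medium at about half maximal strength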
# Shn3 inh set2 – reduction of Shn3 3'UTR firefly luciferase signal, primary screen, Schnurri-3 inhibitor project, cell-based, Clone20 osteoblasts, set 2. Clone20 osteoblast Shn3 3'UTR firefly luciferase, 24 h. inhibition, % at 12.5 µM. actives 0.52% (n = 360,000);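 active = mean inhibition of at least 75% with every replicate also reaching 75%; inconclusive = mean inhibition at least 75% but some replicate below; inactive = mean inhibition below 75%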;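 also: 0% = median of neutral control wells and 100% = pilot-screen positive control compound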
# PAX8 inh HTS – inhibitors of PAX8-driven TPO luciferase reporter, primary screen, RMG-I cells, single concentration; SteadyGlo, 24 h; inhibition, % at 12.6 µM; actives 1.2% (n = 360,000);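 active = mean replicate inhibition at least 60% with every replicate also reaching 60%; inconclusive = only one of the two criteria is met; inactive = mean below 60% and not all replicates reaching 60%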;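 also: luciferase light reporting Pax8 driven TPO promoter activity; plate controls were median of neutral control wells for no effect and mitoxantrone controls for full effect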
# EWS-Fli block – EWS/Fli-driven NR0B1 reporter inhibitors, primary screen, A673 cells, NR0B1 luciferase, luminescence, MLPCN library; viability-normalised; inhibition, % at 12.6 µM; actives 0.67% (n = 350,000);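 active = mean inhibition of at least 50% after viability correction, with every replicate also passing that limit; inconclusive = mean reaches 50% but only one of two replicates passes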;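 also: firefly luciferase signal divided by Alamar Blue viability fluorescence both relative to DMSO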
# CF NFkB block – inhibitors of PAF-induced NF-kB signaling, primary screen, cell-based, GFP fluorescence, uHTS | AID 588850, 2011 | KKLEB NF-kB-GFP reporter, GFP fluorescence overnight | actives 0.86% (n = 360,000) | inhibition, % at 5 µM;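 active = at least 50% inhibition at 5 µM, scaled per plate between neutral and stimulator controls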;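 also: PAF is a Pseudomonas aeruginosa culture filtrate used as stimulus; plate controls were PAF-stimulated DMSO wells for no effect and unstimulated DMSO wells for full effect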
# KKLEB tox – cytotoxicity in KKLEB CF airway cells, primary screen, cytotoxicity control for CF NF-kB inhibitor project, cell-based, uHTS, fluorescence assay plates | AID 602141, 2011 | actives 0.36% (n = 360,000) | KKLEB CF airway cells viability, ATPlite luminescence, overnight; stronger effect = lower value; cells stimulated with P. aeruginosa culture filtrate | activity change (cytotoxicity), % at 5 µM;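 active = corrected activity change at or below -50% at 5 µM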
# An asterisk follows results filed as active; ? = inconclusive; / = not tested or not shown.
SMILES,LGR2 antag,Shn3 inh set2,PAX8 inh HTS,EWS-Fli block,CF NFkB block,KKLEB tox
COC1=C(C)C(=O)C2=C(C1=O)C1C3CC4=C(C(=O)C(OC)=C(C)C4=O)C(CNC(=O)C(C)=O)N3C(C#N)C(C2)N1C (stereo unspecified),97*,94*,106*,32,81*,-44
O=C1c2ccccc2C(=O)C1c1nccc2ccccc12,/,0,/,/,-144,-65*
C#CCOc1ccc(C2C3=C(COC3=O)Nc3cc4c(cc32)OCO4)cc1OC (stereo unspecified),-21,2,86*,58*,-3,5
O=c1cc(-c2ccccc2)[nH]c2ccc(F)cc12,5,18,11,58*,26,-13
CC(C)c1ccc(NC(=O)Nc2nc(C(N)COCc3ccccc3)cs2)cc1 (stereo unspecified),-22,93*,-6,15,-13,-5
Cc1cc(C(=O)Nc2ccc3c(c2)C(=O)N(C)[C@@H]2CC[C@H](CC(=O)NCc4ccc(-c5ccccc5)cc4)O[C@@H]2CO3)no1,26,/,80*,?,/,/
C=CCOC(=O)c1[nH]c2c(c1C)C(=O)CC(c1cc(OC)c(OC)c(OC)c1)C2 (stereo unspecified),/,88*,/,/,-2,3
Cc1ccc(S(=O)(=O)N(C)C[C@@H]2OCCCC[C@H](C)Oc3ccc(NC(=O)Nc4ccc(F)cc4)cc3C(=O)N([C@H](C)CO)C[C@@H]2C)cc1,14,/,61*,10,/,/
Cc1ccc2nc(-c3cccc(N)c3)oc2c1,15,13,/,59*,-15,-16
O=C(COC(=O)c1c2c(nc3ccccc13)/C(=C\c1cccs1)CCC2)Nc1ccccc1,29,47,86*,-16,-38,15
C[C@H](CO)N1C[C@H](C)[C@@H](CN(C)Cc2ccc(Oc3ccccc3)cc2)Oc2c(NC(=O)CCCCCC(=O)Nc3ccccc3N)cccc2C1=O,19,/,63*,27,/,/
COc1ccc(NC(=O)Nc2ccc3c(c2)C(=O)N([C@H](C)CO)C[C@H](C)[C@H](CN(C)S(C)(=O)=O)OCCCC[C@H](C)O3)cc1,-18,/,-20,-8,/,/
COc1cccc(/C=N/Nc2cc(Cl)nc(C)n2)c1O,-41,-33,-86,-5,-3,-3
C[C@H]1CN([C@@H](C)CO)C(=O)c2cc(NC(=O)CCC(F)(F)F)ccc2O[C@H]1CN(C)C(=O)NC1CCCCC1,-2,/,2,-5,/,/
C[C@@H]1CCCCO[C@@H](CN(C)Cc2ccc(C(=O)O)cc2)[C@@H](C)CN([C@H](C)CO)C(=O)c2cc(NC(=O)c3ccccc3)ccc2O1,-12,/,10,-6,/,/
O=c1[nH]c(/C(Cl)=C/c2c(F)cccc2Cl)nc2cc(Cl)ccc12,4,-8,28,16,9,-12
OC[C@@H]1CN(Cc2ccc(-c3ccccc3)cc2)C[C@H](n2cnc3c(NCc4ccc(F)cc4)ncnc32)O1,14,81*,84*,26,19,-14
O=c1c2ccccc2nc(/C=C/c2ccc([N+](=O)[O-])cc2)n1CCCO,7,-30,/,/,-5,6
CC1(C)CC(N2CCN(c3ccccc3)CC2)=CC(=[N+]2CCCC2)C1,8,86*,/,/,12,-10
CCn1c(C)nc2cc(C(=O)N/N=C/c3cccc(O)c3O)ccc21,14,91*,-1,-63,7,0
Nc1nc(Cl)nc2c1ncn2[C@@H]1O[C@H](CO)[C@@H](O)[C@H]1O,-10,3,70*,1,12,-2
C[C@@H]1CN([C@@H](C)CO)C(=O)c2cc(NS(=O)(=O)c3ccc(F)cc3)ccc2O[C@@H](C)CCCCO[C@H]1CN(C)CC1CCCCC1,-11,/,6,14,/,/
CO[C@@H](CN(C)S(=O)(=O)c1ccc(F)cc1)[C@@H](C)CN(Cc1ccccc1Cl)[C@H](C)CO,10,/,/,11,/,/
C[C@H]1CN([C@@H](C)CO)C(=O)c2cc(-c3ccc(F)cc3)cnc2O[C@@H]1CN(C)C(=O)c1ccccn1,-16,/,-14,7,/,/
CC(C)OC(=O)n1c(=S)oc2ccccc21,13,-20,/,/,-7,9
SMILES,LGR2 antag,Shn3 inh set2,PAX8 inh HTS,EWS-Fli block,CF NFkB block,KKLEB tox
C[C@@H]1CCCCO[C@H](CN(C)Cc2ccc(Cl)c(Cl)c2)[C@@H](C)CN([C@@H](C)CO)C(=O)c2cc(NC(=O)NC3CCCCC3)ccc2O1,41,/,70*,-1,/,/
O=C(O)C[C@@H]1CC[C@H](NC(=O)CCN2CCCCC2)[C@@H](CO)O1,-29,/,-6,/,/,/
O=C(c1ccc(CSc2nc3ccncc3[nH]2)cc1)N1CCCCCC1,27,12,22,15,0,-40
Cc1nnc(SC(=O)N2c3ccccc3Sc3ccccc32)s1,/,62,/,/,69*,-58*
CC(C)C(=O)N1CCN(c2ccc(NC(=O)c3ccc(Br)o3)cc2)CC1,/,3,-14,/,5,8
O=C(O)C[C@H]1C[C@@H]2c3cc(NC(=O)Nc4ccc(F)cc4)ccc3O[C@@H]2[C@H](CO)O1,-9,/,/,4,/,/
C[C@H](CO)N1C[C@H](C)[C@@H](CN(C)C(=O)c2ccccn2)Oc2ncc(-c3cccc(F)c3)cc2C1=O,-4,/,/,-1,/,/
N#C[C@@H]1[C@@H](c2ccccc2-c2cccc(F)c2)[C@@H](CO)N1C(=O)C1CCC1,-1,/,20,-11,/,/
Cc1ccc(N(C(=O)Cn2nnc3ccccc32)C(C(=O)NCc2ccccc2)c2ccccn2)cc1 (stereo unspecified),11,7,1,/,-9,17
O=C(NCc1cccnc1)/C(=C/c1ccc(-c2cccc(Cl)c2)o1)S(=O)(=O)c1ccccc1,28,-14,/,/,6,-13
C/C=C/c1ccc([C@@H]2[C@@H](CO)N(C(=O)NC(C)C)[C@H]2CN(C)C(C)=O)cc1,12,/,0,-7,/,/
O=C(C[C@@H]1C=C[C@H](NC(=O)c2ccncc2)[C@H](CO)O1)Nc1ccccc1,-3,/,/,0,/,/
Cc1cc(C)c2c(=O)n(CC(=O)N3CCC(N4CCCCC4)CC3)sc2n1,/,-15,-33,-6,28,-6
CC/C(=C/c1ccccc1)c1cccc2[nH]c3c(OC)cccc3c12,8,86*,-3,2,14,-11
CN1C(=O)c2cc(NC(=O)c3ccc(C(F)(F)F)cc3)ccc2OC[C@@H]2O[C@@H](CC(=O)NC3Cc4ccccc4C3)CC[C@@H]21,/,/,51,18,/,/
Cc1ccc(-c2ccc3c(c2)O[C@@H](CN(C)Cc2ccncc2)[C@H](C)CN([C@H](C)CO)S3(=O)=O)cc1,2,/,/,74*,/,/
Cc1ccc(NC(=O)c2ccc(NCCc3ccccc3)c([N+](=O)[O-])c2)cc1F,-18,10,25,/,46,-50*
